SMILES strings stand for the structures. For some of these results: Results with a measured potency or affinity are listed apart.

Set-up in all cases: scale not given: direction of the effect not stated beside the values
For assay [1], the target named is Protein translocase subunit SecA (Escherichia coli (strain K12)) (UniProt P10408). The assay is described as follows: Assay to Identify E. coli SecA ATPase Inhibitors. Type of assay: functional. Particulars: 30 µM.
Assay [2] has as its target T1, Ubiquitin-activating enzyme e1, putative (Leishmania donovani (strain BPK282A1)) (UniProt E9BSI1).
T1 sequence (whole entry): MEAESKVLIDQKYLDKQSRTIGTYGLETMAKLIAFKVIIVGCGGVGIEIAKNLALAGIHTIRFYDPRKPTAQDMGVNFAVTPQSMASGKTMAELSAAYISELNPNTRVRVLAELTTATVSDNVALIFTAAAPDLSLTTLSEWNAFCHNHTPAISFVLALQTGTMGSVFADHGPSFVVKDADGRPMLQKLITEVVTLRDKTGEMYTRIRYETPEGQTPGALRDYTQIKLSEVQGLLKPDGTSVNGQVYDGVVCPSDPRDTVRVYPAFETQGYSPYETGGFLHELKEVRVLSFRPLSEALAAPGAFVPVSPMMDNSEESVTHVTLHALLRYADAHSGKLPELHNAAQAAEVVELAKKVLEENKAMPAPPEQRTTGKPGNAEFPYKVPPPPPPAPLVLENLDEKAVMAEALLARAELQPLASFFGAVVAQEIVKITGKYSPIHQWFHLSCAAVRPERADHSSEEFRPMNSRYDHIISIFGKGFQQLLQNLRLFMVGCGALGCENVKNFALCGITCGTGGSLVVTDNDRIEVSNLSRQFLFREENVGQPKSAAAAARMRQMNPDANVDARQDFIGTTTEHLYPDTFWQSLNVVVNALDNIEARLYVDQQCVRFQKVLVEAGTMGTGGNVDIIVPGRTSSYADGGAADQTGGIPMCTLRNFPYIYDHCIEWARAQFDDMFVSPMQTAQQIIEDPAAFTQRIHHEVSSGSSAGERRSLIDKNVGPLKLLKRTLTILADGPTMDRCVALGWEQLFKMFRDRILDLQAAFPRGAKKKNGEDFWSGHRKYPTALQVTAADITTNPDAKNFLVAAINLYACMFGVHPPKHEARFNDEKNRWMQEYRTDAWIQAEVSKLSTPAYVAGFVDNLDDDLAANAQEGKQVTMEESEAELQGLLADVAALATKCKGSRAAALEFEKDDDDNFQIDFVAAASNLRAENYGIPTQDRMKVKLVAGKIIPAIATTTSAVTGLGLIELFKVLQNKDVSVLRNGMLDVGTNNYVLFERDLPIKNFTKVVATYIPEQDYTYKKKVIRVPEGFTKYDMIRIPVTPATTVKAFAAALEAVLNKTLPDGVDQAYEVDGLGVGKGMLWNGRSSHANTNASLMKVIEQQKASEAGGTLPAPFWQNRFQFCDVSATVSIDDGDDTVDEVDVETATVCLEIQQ
Description: Leishmania donovani Ubiquitin Activating Enzyme (LdE1). It counts as functional. The settings on record: 30 µM.

Assay [3] has as its target AMP-activated protein kinase, AMPK (Homo sapiens) (UniProt P54646+O43741+P54619+Q9UGJ0+Q9Y478+Q13131+Q9UGI9). Description: AMP-dependent Kinase enzyme assay. An in vitro enzyme assay that detects ADP turnover that is directly proportional to AMPK activity. This uses naive AMPK that is activated during the assay with MK-8722. Type of assay: functional. Particulars: 30 µM.

Assay [4] deals with Sialic acid-binding Ig-like lectin 9 (Homo sapiens) (UniProt Q9Y336). Description: Hs-Siglec9 ALPHAscreen SOP 20170721. The settings on record: 10 µM. In general terms: Alpha assays give light when donor and acceptor beads are brought close together.
Sialic acid-binding Ig-like lectin 9 (Homo sapiens), sequence (Q9Y336 whole entry): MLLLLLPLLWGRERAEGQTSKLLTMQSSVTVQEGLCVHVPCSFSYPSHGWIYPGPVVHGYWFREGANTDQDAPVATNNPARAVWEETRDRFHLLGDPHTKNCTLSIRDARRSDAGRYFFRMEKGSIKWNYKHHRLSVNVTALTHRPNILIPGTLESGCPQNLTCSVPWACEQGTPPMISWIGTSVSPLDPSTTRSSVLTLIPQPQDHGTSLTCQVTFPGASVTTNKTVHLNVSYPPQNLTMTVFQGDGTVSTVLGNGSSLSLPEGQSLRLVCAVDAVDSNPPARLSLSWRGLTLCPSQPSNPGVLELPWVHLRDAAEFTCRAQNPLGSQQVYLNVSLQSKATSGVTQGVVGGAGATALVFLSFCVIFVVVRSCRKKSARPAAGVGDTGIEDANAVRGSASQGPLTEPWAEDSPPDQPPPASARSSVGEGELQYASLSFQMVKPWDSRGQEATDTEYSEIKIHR
The next assay has as its system Trypanosoma cruzi. Description: Trypanosoma cruzi phosphomannomutase and mannose-1-phosphate guanylyltransferase assay. Particulars: 10 µM. It counts as functional.
The target in assay [5] is T2, Arginase-2, mitochondrial (Homo sapiens) (UniProt P78540).
T2 sequence (whole entry): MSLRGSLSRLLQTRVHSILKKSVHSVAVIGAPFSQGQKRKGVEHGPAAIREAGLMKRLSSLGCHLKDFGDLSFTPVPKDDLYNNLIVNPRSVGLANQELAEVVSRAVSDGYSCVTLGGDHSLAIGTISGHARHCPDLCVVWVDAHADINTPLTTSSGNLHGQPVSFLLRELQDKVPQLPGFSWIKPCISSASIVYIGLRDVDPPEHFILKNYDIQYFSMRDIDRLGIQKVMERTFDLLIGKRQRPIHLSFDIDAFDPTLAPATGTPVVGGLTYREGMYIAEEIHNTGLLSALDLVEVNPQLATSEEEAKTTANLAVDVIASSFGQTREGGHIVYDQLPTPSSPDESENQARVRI
The assay is described as follows: in vitro enzyme assay to detect the production of urea directly proportional to the activity of Arginase II. Further: in the data most compounds retested in dose-response had high values. Type of assay: functional. The settings on record: 33.3 µM.

In assay [6] the target is T3, Proteasome subunit beta (Trypanosoma cruzi) (UniProt O96673).
T3 sequence (whole entry): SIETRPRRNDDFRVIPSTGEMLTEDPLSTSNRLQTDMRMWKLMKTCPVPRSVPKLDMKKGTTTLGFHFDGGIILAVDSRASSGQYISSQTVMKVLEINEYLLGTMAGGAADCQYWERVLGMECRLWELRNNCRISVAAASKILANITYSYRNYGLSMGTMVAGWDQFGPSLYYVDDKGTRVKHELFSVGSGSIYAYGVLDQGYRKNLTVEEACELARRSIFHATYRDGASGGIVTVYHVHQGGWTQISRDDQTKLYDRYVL
The assay is described as follows: Trypanosoma cruzi proteasome chymotrypsin-like activity (TcProtChymo) assay. Further: in the data most compounds retested in dose-response had high values. It counts as functional. The settings on record: 9.37 µM.

The next assay is filed under the species Homo sapiens. Description: To identify inhibition of the IFN signalling (Jak-Stat) pathway via expression of an eGFP reporter gene under the control of an IFN-stimulated response element (ISRE) containing MxA promoter. Type of assay: functional. The settings on record: 30 µM. Background: A reporter such as luciferase makes a cellular process visible.
Assay [7] addresses T4, Tyrosyl-tRNA synthetase, putative (Trypanosoma cruzi (strain CL Brener)) (UniProt Q4DSP6).
T4 sequence (whole entry): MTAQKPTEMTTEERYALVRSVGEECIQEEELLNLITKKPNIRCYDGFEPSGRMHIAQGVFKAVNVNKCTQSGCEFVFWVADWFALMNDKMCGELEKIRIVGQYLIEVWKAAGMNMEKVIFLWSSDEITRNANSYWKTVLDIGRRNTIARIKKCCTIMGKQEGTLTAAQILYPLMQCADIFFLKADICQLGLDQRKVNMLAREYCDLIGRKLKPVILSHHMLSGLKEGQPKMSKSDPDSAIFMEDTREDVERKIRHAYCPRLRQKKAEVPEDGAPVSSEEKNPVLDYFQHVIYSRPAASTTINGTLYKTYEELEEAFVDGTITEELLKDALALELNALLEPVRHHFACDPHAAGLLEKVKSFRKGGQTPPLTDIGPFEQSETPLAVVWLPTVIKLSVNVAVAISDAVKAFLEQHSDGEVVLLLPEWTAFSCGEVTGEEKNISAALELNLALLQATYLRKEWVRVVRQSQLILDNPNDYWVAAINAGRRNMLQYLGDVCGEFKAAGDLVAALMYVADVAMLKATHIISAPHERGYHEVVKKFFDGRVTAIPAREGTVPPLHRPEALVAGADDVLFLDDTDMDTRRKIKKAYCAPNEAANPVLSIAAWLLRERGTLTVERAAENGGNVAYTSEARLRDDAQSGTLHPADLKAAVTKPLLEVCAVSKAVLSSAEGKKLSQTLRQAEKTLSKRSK
Description: Trypanosoma cruzi tyrosyl tRNA synthetase (TcYRS) _High Tyrosine SOP. Further: in the data most compounds retested in dose-response had high values. Particulars: 30 µM. Type of assay: functional.

The target of assay [8] is T4, Tyrosyl-tRNA synthetase, putative (Trypanosoma cruzi (strain CL Brener)). Description: Trypanosoma cruzi tyrosyl tRNA synthetase (TcYRS) SOP. It counts as functional. Particulars: 30 µM.
Assay [9] deals with Chromo domain-containing protein 1 (Saccharomyces cerevisiae (strain ATCC 204508 / S288c) (Baker's yeast)) (UniProt P32657). The assay is described as follows: ScCHD-1 Enzyme Inhibition Assay. Further: in the data most compounds retested in dose-response had high values. It counts as functional. Particulars: 30 µM.
Chromo domain-containing protein 1 (Saccharomyces cerevisiae (strain ATCC 204508 / S288c) (Baker's yeast)), sequence (P32657 whole entry, the tested form may be a part): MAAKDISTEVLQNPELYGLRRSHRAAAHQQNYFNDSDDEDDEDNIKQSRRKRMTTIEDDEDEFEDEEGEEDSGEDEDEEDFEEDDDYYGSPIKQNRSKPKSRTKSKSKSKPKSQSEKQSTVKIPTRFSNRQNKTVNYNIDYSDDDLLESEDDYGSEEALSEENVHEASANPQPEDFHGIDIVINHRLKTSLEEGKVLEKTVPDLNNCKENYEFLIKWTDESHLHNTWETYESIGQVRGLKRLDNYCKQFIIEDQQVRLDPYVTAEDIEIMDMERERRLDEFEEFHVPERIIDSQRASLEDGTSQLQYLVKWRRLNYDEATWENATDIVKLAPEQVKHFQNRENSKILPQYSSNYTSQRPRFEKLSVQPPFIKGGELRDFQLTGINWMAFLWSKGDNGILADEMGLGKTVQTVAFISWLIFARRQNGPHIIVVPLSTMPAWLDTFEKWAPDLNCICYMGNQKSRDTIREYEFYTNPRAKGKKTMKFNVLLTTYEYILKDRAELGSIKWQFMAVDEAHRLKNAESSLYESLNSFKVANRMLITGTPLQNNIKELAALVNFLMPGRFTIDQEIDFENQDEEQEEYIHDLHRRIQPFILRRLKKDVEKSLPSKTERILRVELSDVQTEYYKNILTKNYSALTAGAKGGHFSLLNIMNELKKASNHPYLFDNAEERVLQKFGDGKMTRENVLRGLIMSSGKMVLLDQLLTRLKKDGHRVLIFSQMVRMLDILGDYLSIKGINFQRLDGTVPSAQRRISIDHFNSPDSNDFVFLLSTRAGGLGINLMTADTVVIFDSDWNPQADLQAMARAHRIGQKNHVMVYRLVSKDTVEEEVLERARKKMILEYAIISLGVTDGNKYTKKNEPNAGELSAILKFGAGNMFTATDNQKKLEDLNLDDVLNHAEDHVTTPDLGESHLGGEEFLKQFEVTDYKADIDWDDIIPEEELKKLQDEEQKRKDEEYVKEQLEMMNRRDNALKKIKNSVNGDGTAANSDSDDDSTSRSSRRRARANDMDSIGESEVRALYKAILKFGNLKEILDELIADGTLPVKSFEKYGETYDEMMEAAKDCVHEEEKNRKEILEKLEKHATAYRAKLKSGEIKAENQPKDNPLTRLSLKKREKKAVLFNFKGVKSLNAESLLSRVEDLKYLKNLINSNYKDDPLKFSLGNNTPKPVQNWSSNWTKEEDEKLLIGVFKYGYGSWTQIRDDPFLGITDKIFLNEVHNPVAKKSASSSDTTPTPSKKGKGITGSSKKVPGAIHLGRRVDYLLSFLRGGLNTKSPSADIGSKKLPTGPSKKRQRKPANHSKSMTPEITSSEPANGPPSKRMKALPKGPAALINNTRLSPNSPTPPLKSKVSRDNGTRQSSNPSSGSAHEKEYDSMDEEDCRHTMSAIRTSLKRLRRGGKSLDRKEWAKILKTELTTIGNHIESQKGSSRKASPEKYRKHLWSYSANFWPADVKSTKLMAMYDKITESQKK

Protein translocase subunit SecA (Escherichia coli (strain K12)), sequence (P10408 whole entry): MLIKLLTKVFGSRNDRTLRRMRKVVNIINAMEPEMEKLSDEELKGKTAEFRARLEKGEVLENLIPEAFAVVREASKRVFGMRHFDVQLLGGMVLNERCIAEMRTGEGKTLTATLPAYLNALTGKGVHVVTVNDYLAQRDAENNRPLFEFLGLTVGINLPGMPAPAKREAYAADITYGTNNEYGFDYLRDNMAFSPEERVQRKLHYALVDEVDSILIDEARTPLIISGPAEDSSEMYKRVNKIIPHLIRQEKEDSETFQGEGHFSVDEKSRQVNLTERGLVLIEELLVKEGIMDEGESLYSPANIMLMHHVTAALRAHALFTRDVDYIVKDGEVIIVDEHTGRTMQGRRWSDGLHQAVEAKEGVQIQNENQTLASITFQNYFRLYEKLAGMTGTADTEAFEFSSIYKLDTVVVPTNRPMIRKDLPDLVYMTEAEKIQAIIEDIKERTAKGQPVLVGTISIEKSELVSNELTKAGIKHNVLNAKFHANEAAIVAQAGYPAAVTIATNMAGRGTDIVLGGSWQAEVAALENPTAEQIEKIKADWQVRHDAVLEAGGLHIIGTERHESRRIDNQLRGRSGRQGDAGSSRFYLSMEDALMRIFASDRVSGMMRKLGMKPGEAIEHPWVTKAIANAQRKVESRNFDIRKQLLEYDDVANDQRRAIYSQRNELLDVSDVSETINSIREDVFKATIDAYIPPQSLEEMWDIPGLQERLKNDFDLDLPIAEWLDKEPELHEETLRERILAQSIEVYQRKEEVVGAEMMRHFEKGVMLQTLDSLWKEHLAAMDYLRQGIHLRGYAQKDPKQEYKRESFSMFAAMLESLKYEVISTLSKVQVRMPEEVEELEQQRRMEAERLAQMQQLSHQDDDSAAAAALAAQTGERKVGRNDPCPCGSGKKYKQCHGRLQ

As for `Cc1oc(C(=O)O)cc1S(=O)(=O)Nc1c(F)cccc1-n1cccn1`, the Percent Effect was -5.09% in assay [1]; 0% in assay [2]; -0.737% in [3]; 4.46% in [4]; 7.5% in the assay with Trypanosoma cruzi; 0% in [5]. The Percent Effect in assay [6] is 11%; in the assay listed under Homo sapiens, 7.88%; in [7], 2.73%; in [8], 6.17%; in [9] it was -3.81%.

On to `Cc1nn(C)c(N2CCOCC2)c1CNCc1ccc(Cl)s1`, for which the Percent Effect in assay [1] was -3.24%; in assay [2] it was 10.4%; in [3], 2.59%; in [4] it was -1.94%; with Trypanosoma cruzi, 2.06%; in [5] it was 1.9%. Besides, the Percent Effect in [6] is 9.62%; in the assay filed under Homo sapiens it was 11.3%; in assay [7] it was 11.4%; in assay [8] it was 25.9%; in [9] it was -8.79%.

Regarding `CCc1n[nH]c(C2CN(C(=O)Cn3ccccc3=O)CCO2)n1` (stereo unspecified), the Percent Effect is 0.155% in assay [1]; 16.5% in assay [2]; -10.9% in assay [3]; -3.88% in assay [4]; 0.718% in the assay on Trypanosoma cruzi; 6.67% in [5]. Moreover, the Percent Effect in assay [6] is 17.1%; in the assay listed under Homo sapiens, 2.18%; in assay [7] it was 3.12%; in assay [8], 12.7%; in assay [9], -24.2%.

For `CC(C)n1c(=O)nc2n1C(=O)N(c1ccccc1)C2`, the Percent Effect in [1] is -3.47%; in assay [2] it was 18.4%; in assay [3] it was -0.93%; in assay [4], -3.33%; in the assay with Trypanosoma cruzi, 0.682%; in [5], -4.73%. Moreover, the Percent Effect in assay [6] was 14.7%; in the assay listed under Homo sapiens, -2.62%; in assay [7] it was 6.38%; in assay [8] it was 18.2%; in [9] it was -9.74%.

For `CSCC(=O)N1CCC2(CC1)c1ccccc1CC2O` (stereo unspecified), the Percent Effect is -1.39% in [1]; 18.2% in assay [2]; 10.7% in [3]; 2.45% in [4]; 2.26% with Trypanosoma cruzi; -4.14% in assay [5]. The Percent Effect in assay [6] was 18.5%; in the assay listed under Homo sapiens, 5.92%; in assay [7], 5.38%; in [8] it was 11.1%; in [9], -3.92%.

As for `CCCC(NC(=O)c1ccc(OC)cc1F)c1nnn[nH]1` (stereo unspecified), the Percent Effect is -2.26% in [1]; 5.33% in assay [2]; -8.28% in assay [3]; 11.5% in assay [4]; 5.16% with Trypanosoma cruzi; 17.2% in assay [5]. Moreover, the Percent Effect in assay [6] is 9.24%; in the assay filed under Homo sapiens it was -13.2%; in assay [7], 4.92%; in assay [8] it was 8.64%; in assay [9], -4.91%.

Turning to `CCN1CCCN(C(=O)c2cnc(OC(C)C)c(Cl)c2)CC1`, the Percent Effect in assay [1] was -2.83%; in [2] it was -8.22%; in [3], 9.83%; in [4], -2.64%; in the assay with Trypanosoma cruzi it was -15.9%; in assay [5], -1.2%. Further, the Percent Effect in [6] is 3.68%; in the assay listed under Homo sapiens it was 6.45%; in assay [7], 1.04%; in assay [8], -30.9%; in [9], 1.65%.

In the case of `O=C(c1cc(Cl)c2c(c1)OCO2)N1CCN(c2ccccn2)CC1`, the Percent Effect was -2.8% in assay [1]; 5.48% in assay [2]; -6.15% in [3]; 5.68% in [4]; 1.37% with Trypanosoma cruzi; 3.64% in assay [5]. The Percent Effect in [6] is 16.1%; in the assay filed under Homo sapiens, 14.1%; in [7] it was 7.53%; in assay [8] it was 15%; in assay [9], -12.5%.

Regarding `CCc1nc(C2CCCN2Cc2nnc(Cc3ccccc3)o2)no1` (stereo unspecified), the Percent Effect in assay [1] was -3%; in assay [2], 0%; in assay [3], 2.23%; in assay [4], 3.12%; in the assay with Trypanosoma cruzi it was 8.52%; in assay [5] it was 1.9%. Moreover, the Percent Effect in assay [6] is 5.25%; in the assay filed under Homo sapiens it was -2.79%; in assay [7], 1.91%; in assay [8], 2.35%; in [9], 4.27%.

`CC(C)N1CCC(NCc2cccnc2N(C)Cc2ccccc2)CC1`: the Percent Effect in assay [1] was -6.5%; in assay [2], 5.33%; in assay [3] it was -5.44%; in [4], 0.0952%; in the assay on Trypanosoma cruzi, 0.0974%; in assay [5] it was 1.04%. Besides, the Percent Effect in [6] is 4.01%; in the assay filed under Homo sapiens it was -2.28%; in assay [7], 1.64%; in [8] it was 6.17%; in assay [9], -5.77%.

For `CCn1nccc1CNC(=O)C(C)n1cc2c(n1)c(C)nn2C` (stereo unspecified), the Percent Effect in assay [1] is -5.47%; in assay [2] it was 20%; in assay [3] it was -7.37%; in assay [4] it was 0.228%; with Trypanosoma cruzi it was 0.197%; in assay [5] it was -11.4%. The Percent Effect in [6] is 10.5%; in the assay listed under Homo sapiens it was 2.05%; in assay [7], 5.29%; in assay [8], 12.8%; in assay [9], -12.4%.
